Hit rate of the full screen: of about 16,000 compounds, about 5,800 (36%) were called active. About 23% were inconclusive and are not listed. Some of the results follow. A number with no mark means an inactive call. The call rests on the fitted dose curve; in most records, active means well fitted curve in the direction sought with a large enough effect; inconclusive means small, poorly fitted or top-dose-only effect, or effect the other way; inactive means no such curve, though single readings can be large or run the other way.
Biological target: Cytochrome P450 2C19 (Homo sapiens) (UniProt P33261)
Sequence (P33261 whole entry, looked up): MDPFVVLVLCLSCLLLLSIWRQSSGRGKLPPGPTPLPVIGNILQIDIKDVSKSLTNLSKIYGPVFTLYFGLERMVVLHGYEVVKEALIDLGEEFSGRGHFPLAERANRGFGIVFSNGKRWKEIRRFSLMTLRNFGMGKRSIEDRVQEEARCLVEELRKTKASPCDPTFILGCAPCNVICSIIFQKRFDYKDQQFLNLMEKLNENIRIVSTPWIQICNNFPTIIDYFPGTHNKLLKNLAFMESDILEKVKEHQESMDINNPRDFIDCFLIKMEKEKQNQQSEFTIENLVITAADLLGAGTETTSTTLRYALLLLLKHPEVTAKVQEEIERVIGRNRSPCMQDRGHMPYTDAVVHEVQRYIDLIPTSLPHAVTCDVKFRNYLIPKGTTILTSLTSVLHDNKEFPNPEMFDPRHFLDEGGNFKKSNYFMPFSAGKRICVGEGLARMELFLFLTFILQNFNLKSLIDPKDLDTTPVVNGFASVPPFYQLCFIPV
Test: Cytochrome panel assay with activity outcomes
Conditions: recombinant CYP, pro-luciferin dealkylation, luminescence, p450-cyp2c19; series mostly up to 57.1 µM; activity, negative = inhibition: at the top concentration
On the % scale 0 is the no-effect control and ±100 the full control effect.

Compound | AC50 | activity, negative = inhibition
Cc1nn(-c2ccccc2)c(Cl)c1C(=O)Nc1c(C)n(C)n(-c2ccccc2)c1=O | – | -5.57%
Clc1ccccc1-c1cncnc1NCc1cccs1 | 1.58 µM (active) | –
COCCn1c(=O)c(-c2cccc(C#N)c2)nc2cnc(N3CCN(C)CC3)nc21 | – | 3.31%
c1ccc(CCNCc2ccco2)nc1 | – | -13.9% [at 11.4 µM]
Cc1ccc(C2NC(c3ccc(C)cc3)C(C)C(=NO)C2C)cc1 (configuration not stated) | 0.562 µM (active) | –
Cc1ccc(NC(=O)C2(NC(=O)c3cccc(N4C(=O)CSC4c4ccccc4)c3)CCCCC2)cc1 (configuration not stated) | 28.2 µM (active) | –
CCOc1cc(NC(=S)NCC2CCCO2)c(OCC)cc1NC(=O)c1cccc(C)c1 (configuration not stated) | 11.2 µM (active) | –
COc1cccc([C@@H]2Oc3ccc(OC)cc3C(=O)[C@H]2O)c1 | 1 µM (active) | –
C=CCN1C(=NC(=O)CC)SC2CS(=O)(=O)CC21 (configuration not stated) | – | -1.43%
CN1CCCN(C)C1c1cc([N+](=O)[O-])ccc1O | – | -15% [at 11.4 µM]
N#Cc1ccc(-c2ccc(F)cc2)nc1Oc1ccc(Cl)c(Cl)c1 | 3.55 µM (active) | –
O=[N+]([O-])c1cc(Cc2cc([N+](=O)[O-])c3cccnc3c2O)c(O)c2ncccc12 | 2.51 µM (active) | –
Cn1c(=O)c(-c2ccc(Cl)cc2)nc2cnc(N3CCOCC3)nc21 | – | -5.23%
CCCC[C@@H]1C[C@H]1C(NC(=O)c1cccs1)c1ccc(Cl)cc1 (some centres not stated) | 0.0794 µM (active) | –
CC(Oc1ccc(Cl)cc1Cl)C(=O)/C=C/N(C)C (configuration not stated) | 2.82 µM (active) | –
COc1ccc(NS(=O)(=O)c2cc(-c3nnnn3C)ccc2OC)cc1 | 14.1 µM (active) | –
COc1cccc2c1C(=N)c1c(O)c3c(c(O)c1C2=O)C[C@](O)(C(C)=O)C[C@@H]3O[C@H]1C[C@H](N)[C@@H](O)[C@H](C)O1 | – | -44.3% [at 11.4 µM]
O=C1C(O)=C(O)C(=O)C(O)=C1O | – | 17.6% [at 25.6 µM]
O=C(NNc1nc2ccccc2s1)C1CC1 | 15.8 µM (active) | –
NS(=O)(=O)c1cc(Br)c(N=Nc2ccc(O)c3ncccc23)c(Br)c1 | – | -10.5% [at 11.4 µM]
Cc1ccc(NC(=O)c2nnn(-c3cc(C)cc(C)c3)c2N)cc1 | 3.98 µM (active) | –
C[n+]1ccccc1/C=N\O | – | -8.91% [at 25.6 µM]
O=S(=O)(NCc1cccnc1)c1ccc(Cl)nc1 | 31.6 µM (active) | –
FC(F)(F)c1nnc2c(Sc3ccccc3)nc3ccc(Cl)cc3n12 | 1.41 µM (active) | –

Compound | AC50 | activity, negative = inhibition
CS(=O)(=O)Nc1cccc(-c2cncnc2NCc2cccnc2)c1 | 3.16 µM (active) | –
CCNc1ncc2nc(-c3ccc(OC)cc3)c(=O)n(-c3ccc(OC)cc3)c2n1 | – | 9.96%
O=C(NCCc1c[nH]c2ccccc12)[C@@H]1C[C@H]1[C@@H](NP(=O)(c1ccccc1)c1ccccc1)c1ccccc1 | 6.31 µM (active) | –
O=C(O)c1c[nH]c2cc(OCc3ccccc3)ccc2c1=O | – | 0.142% [at 11.4 µM]
O=C(N/N=C/c1ccc(Cl)cc1)Nc1ccccc1 | 11.2 µM (active) | –
O=C(O)CCC(=O)c1ccc(Cl)cc1 | – | 22.7% [at 11.4 µM]
CC(C)(S)[C@H](N)C(=O)O | – | 4.04% [at 11.4 µM]
CN1C[C@H](c2ccccc2)C(O)([C@]2(c3ccccc3)CN(C)C[C@@H](c3ccccc3)C2=O)[C@H](c2ccccc2)C1 (some centres not stated) | – | 7.29% [at 11.4 µM]
O=C(O)c1cccc(CN2CCCCC2)c1 | – | 9.75% [at 11.4 µM]
CC(C)[C@]1(Cl)CC[C@@H]2[C@]3(C)CCC[C@@](C)(C(=O)O)[C@H]3C[C@H](Cl)[C@@]2(Cl)[C@H]1Cl | – | -28.4% [at 11.4 µM]
O=C(NCCc1ccc(Cl)cc1)C1CCN(S(=O)(=O)N2CCC3(CC2)OCCO3)CC1 | 4.47 µM (active) | –
CCOc1ccc(OCCOCCN2CCc3ccccc3C2)cc1 | 14.1 µM (active) | –
CN(C)C(=O)c1ccc(-c2ccc3ncnc(N4CCOCC4)c3c2)cc1 | – | -28.9%
CCN1C(=O)[C@H]2[C@H]3[C@H](O)[C@H](O)C/C(=N/O[C@@H]4O[C@@H](COC(C)=O)[C@@H](OC(C)=O)[C@@H](OC(C)=O)[C@H]4OC(C)=O)[C@@H]3CC[C@@H]2C1=O | – | 13.6% [at 11.4 µM]
Cc1ccc(Nc2nc(Cl)nc(N(C)C#N)n2)cc1 | 25.1 µM (active) | –
CCOc1ccc(-n2c(SCC(=O)Nc3ccc(OC)cc3OC)nc3c(c2=O)SCC3)cc1 | 5.01 µM (active) | –
CC(C)(C)c1ccc(NS(=O)(=O)c2ccc(N)cc2)cc1 | 0.398 µM (active) | –
COc1ccccc1OCC(=O)N/N=C1/SCC(=O)N1Cc1ccccc1 | 14.1 µM (active) | –
COCCn1c(=O)c(-c2cccs2)nc2cnc(Oc3ccccc3)nc21 | 10 µM (active) | –
O=C1c2ccccc2C(=O)N1Cc1cc(-c2ccccc2Cl)no1 | 10 µM (active) | –
CCN1CCN(CC(=O)N2c3ccccc3CC2C)CC1 (configuration not stated) | – | -27.5%
N#CCCn1c(=O)c(-c2cccc(C#N)c2)nc2cnc(Oc3ccccc3)nc21 | – | -18.6%
CN(C)Cc1ccccc1-c1cc(NCc2ccccc2)ncn1 | – | 30.1%

Source: PubChem BioAssay AID1851 (National Center for Advancing Translational Sciences (NCATS), 2009)
